Screening results (PubChem BioAssay)
RE007 growth inh: qHTS Assay for Inhibitors of the HIV-1 protein Vpr. S. pombe RE007 Vpr strain, BacTiter-Glo ATP luminescence, 24 h. Potency, µM (series often up to 92.2 µM), without a hit: at the top dose activity change, negative = less growth, most hits filed as inhibitors. hit rate 0.21% among 360,000. AID 651644, 2012; active = well fitted falling curve with a large enough effect; inconclusive = small, poorly fitted or top-dose-only effect; inactive = no such curve, though single readings can be large or run the other way; note: nearly all actives have a fitted effect of over 50% in size
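Fission yeast RE007 carrying one integrated HIV-1 vpr copy, seeded at OD 0.01 in PMG+AL medium with 23 nL pinned compound. Grown 24 h at 30 degrees; viability read by BacTiter-Glo luminescence after 5 min.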
AmpC detergent: qHTS Inhibitors of AmpC Beta-Lactamase (assay with detergent). P00811. AmpC hydrolysis of nitrocefin, absorbance 480 nm, 0.01% Triton. Potency, µM (doses to about 114 µM), without a hit: at the highest dose activity change, negative = inhibition, most hits filed as inhibitors. hit rate 0.041% among 370,000. AID 485294, 2010;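 note: 0% = no-compound wells and -100% = no-enzyme wells; nearly all actives have a fitted effect of over 25% in size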
Target sequence (P00811 whole entry, looked up): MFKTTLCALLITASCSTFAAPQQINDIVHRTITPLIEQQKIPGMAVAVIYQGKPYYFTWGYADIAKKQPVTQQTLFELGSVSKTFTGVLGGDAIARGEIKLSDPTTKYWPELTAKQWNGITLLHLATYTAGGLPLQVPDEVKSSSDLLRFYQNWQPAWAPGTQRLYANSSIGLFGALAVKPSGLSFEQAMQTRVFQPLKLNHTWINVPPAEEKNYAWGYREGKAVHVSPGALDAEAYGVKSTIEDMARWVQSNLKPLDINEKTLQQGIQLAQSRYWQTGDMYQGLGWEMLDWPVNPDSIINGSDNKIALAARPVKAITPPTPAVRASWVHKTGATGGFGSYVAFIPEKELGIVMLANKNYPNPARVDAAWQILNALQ
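AmpC (5.3 nM in the dispensed reagent) in 20 mM phosphate pH 7.0 with 0.01% (detergent screen) or 0.0001% Triton X-100 was preincubated with compounds for 15 min at room temperature. Nitrocefin was then added from an 800 uM solution, and hydrolysis was followed at 480 nm.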
AmpC no deterg: qHTS Inhibitors of AmpC Beta-Lactamase (assay without detergent); hit rate 0.52% among 330,000; P00811; AID 485341, 2010; AmpC nitrocefin hydrolysis, absorbance 480 nm, 0.0001% Triton; Potency, µM (highest dose often 57.1 µM), for inactives: at the top dose activity change, negative = inhibition, most hits filed as inhibitors;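 note: plate controls were no compound for no effect and no enzyme for full effect; nearly all actives have a fitted effect of over 20% in size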
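AmpC (5.3 nM in the dispensed reagent) in 20 mM phosphate pH 7.0 with 0.01% (detergent screen) or 0.0001% Triton X-100 was preincubated with compounds for 15 min at room temperature. Nitrocefin was then added from an 800 uM solution, and hydrolysis was followed at 480 nm.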
Giardia FBPA inh: qHTS Assay for Inhibitors of Fructose-1,6-bisphosphate Aldolase from Giardia Lamblia. purified Giardia FBPA. Potency, µM (titrated, usually from 59.6 µM), for the others: at the top dose activity, negative = inhibition, usual class: inhibitors. hit rate 0.71% among 290,000. AID 2451, 2010; note: nearly all actives have a fitted effect of over 55% in size
Target sequence (A8B2U2 whole entry, looked up): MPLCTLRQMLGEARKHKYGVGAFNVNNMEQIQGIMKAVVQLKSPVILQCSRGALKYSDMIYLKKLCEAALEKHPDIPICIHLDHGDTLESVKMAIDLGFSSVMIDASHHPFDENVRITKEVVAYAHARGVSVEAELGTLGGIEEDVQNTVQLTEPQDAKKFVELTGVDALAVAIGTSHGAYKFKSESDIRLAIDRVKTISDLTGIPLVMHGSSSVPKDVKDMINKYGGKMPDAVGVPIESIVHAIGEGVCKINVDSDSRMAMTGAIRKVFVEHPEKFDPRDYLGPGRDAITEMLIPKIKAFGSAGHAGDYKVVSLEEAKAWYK
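Giardia FBPA (40 nM reagent) was preincubated 10 min at RT with compound (up to 57.5 uM final), then substrate plus GAPDH/TPI/NAD/arsenate coupling system with diaphorase/resazurin was added; resorufin fluorescence (525/598 nm) was read after 20 min.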
Sm TGR inh: qHTS Assay for the Inhibitors of Schistosoma Mansoni Peroxiredoxins; purified TGR, DTNB reduction, TNB absorbance 405 nm; Schistosoma mansoni thioredoxin glutathione reductase (TGR), Q962Y6; Potency, µM (top dose mostly 114 µM), inactives show at the highest dose activity change, negative = inhibition, most hits filed as inhibitors; hit rate 3% among 360,000; note: nearly all actives have a fitted effect of over 60% in size
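TGR 20 nM + NADPH 100 uM (dispensed conc.), cpd preinc 15 min RT; start with NADPH (500 uM addition) then DTNB (15 mM addition). Kinetic TNB absorbance, 405 nm filter. Four-parameter Hill fit across titration.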
Numbers without * were called inactive; u = inconclusive; x = not tested or not shown; ! = not confirmed by another sample; [ ] = remark or other dose. Compounds with a hit are over-represented: about 3.4% of the library has one in this group of screens. Unless noted, calls come from the whole dose curve; as a rule, active = well fitted curve in the direction sought with a large enough effect; inconclusive = small, poorly fitted or top-dose-only effect, or another doubt; inactive = no such curve, though single readings can be large; an effect the other way counts as inactive or inconclusive. Unless noted, % is set by controls: 0 for no effect and ±100 for the full control effect; potency is the fitted concentration of half-maximal effect.

SMILES | RE007 growth inh | AmpC detergent | AmpC no deterg | Giardia FBPA inh | Sm TGR inh
Cc1ccc(CN2CCN(Cc3cn(C)nc3C)CC2CCO)o1 (centres undefined) | -1.7% | -2.8% | -7.2% | 2.9% | -14.4%[57.1 µM]
O=C(Nc1ccccc1)Nc1ccccc1 | -21.5% | x | x | -4.8% | x
Cc1cc(NCc2ccccn2)ccc1Br | -4.2% | -10.9% | -0.6% | x | 9.0%
CCCCC(=O)Nc1ccc2c(c1)nc1n2CCN(CCOC)C1 | 8.4% | -9.6% | 7.0% | -9.4% | -11.3%
Cc1nc(SCC(=O)NCc2ccco2)c2c(C)c(C)sc2n1 | 11.6% | -13.6% | -7.5% | 4.9% | u
C[C@](N)(Cc1ccc(O)c(O)c1)C(=O)O | 6.8%[18.4 µM] | u | u | 17.7µM*! | 22.4µM*
Oc1c(CN2CCCC(C(F)(F)F)C2)cc(Cl)c2ccccc12 (centres undefined) | u | -1.4% | -29.1% | -15.6% | 2µM*
Cc1occc1-c1nnc(SCC(=O)N2CCc3ccccc32)o1 | 2.9% | -7.7% | -13.5% | 4.1% | 25.1µM*
CC1CC(C)CN(C(=O)COC(=O)/C=C/c2ccco2)C1 (centres undefined) | 3.4% | x | -5.0% | x | x
S=C(NCC1CCCO1)Nc1ccc(Cl)cc1 (centres undefined) | 3.2% | -10.8% | -14.8% | 4.4% | u
O=C(O)CCCC(=O)Nc1ccccc1SCCS(=O)(=O)c1ccc(Cl)cc1 | 0.5% | -19.3% | -9.5% | -3.1% | 39.8µM*
Cc1oc(-c2cccc(Cl)c2)nc1CN1CCCC(C(=O)N2CCN(c3ccc(F)cc3)CC2)C1 (centres undefined) | x | -10.6% | x | x | 1.2%
Cc1ccc(/C=C/C(=O)O)cc1S(=O)(=O)NCCCO | -1.7% | 6.6% | -21.1% | -3.8% | 39.8µM*
COC(=O)Cc1ccc(OCc2ccc(Cl)nc2)cc1 | 33.2% | 2.0% | 2.6% | -11.5% | 91.7%
CC(C)C(C(=O)Nc1ccccc1F)N1C(=O)c2ccccc2C1=O (centres undefined) | 9.4% | x | x | x | x
COc1ccc(CNC(=O)C(=O)NCC(c2cccs2)S(=O)(=O)c2cccs2)cc1 (centres undefined) | x | -2.1% | x | x | 28.2µM*
CC(/C=C/C(=O)c1ccc(C)cc1)=C\c1ccccc1 | -17.4% | u | -28.9% | -7.1% | 1.9%
COc1ccc(-c2ccc(CCC(=O)O)n2CC2CCCO2)cc1 (centres undefined) | -10.3% | -5.3% | -3.0% | 5.7% | 35.5µM*
CCOc1ccc(CCNC(=O)CS(=O)Cc2nc(-c3ccc(C)cc3)oc2C)cc1OCC (centres undefined) | -9.0% | -3.6% | 171.3% | x | -23.6%
C#CCNC(=O)C1=C[C@H](c2ccc(C#C)cc2)C[C@H](OCc2ccc(CO)cc2)O1 | 1.3% | x | x | x | x
Cc1ccc(NC(=O)/C=C\C(=O)NCC(=O)O)cc1C | u | u | -12.6% | 7.9% | 1.78µM*
COc1cc(/C=C/C(=O)O)cc(S(=O)(=O)NNC(=O)c2cc(C)oc2C)c1OC | 4.6% | x | -16.4% | x | x
COc1cc2c(C(=O)NCc3ccc(C)o3)cn(CC(C)C)c(=O)c2cc1OC | 3.9% | u | 56.3% | -4.3% | 10µM*
CCC(=O)Nc1nc(C)c(-c2csc(Nc3cccc(O)c3)n2)s1 | -10.6% | u | 15.8µM* | -19.1% | -18.4%
C=CCCCCCCCC(=O)OC | 14.2% | 1.5% | -10.6% | 14.3% | 50.1µM*
SMILES | RE007 growth inh | AmpC detergent | AmpC no deterg | Giardia FBPA inh | Sm TGR inh
Cc1ccc(S(=O)(=O)N2CCCCC2)cc1NC(=O)CSc1nncn1-c1ccccc1 | 8.2% | -1.3% | 27.8% | 2.5% | 1.0%
Cc1nc(-c2nc(-c3c(C(=O)NN)noc3C)cs2)cs1 | 12.6% | u | -30.6% | -22.3% | -1.9%
CN(Cc1ccccc1)Cc1c(O)ccc2ccccc12 | 0.1% | -19.8% | -23.7% | u | 0.891µM*
COc1ccc(CCNc2oc(-c3ccccc3OC)nc2C#N)cc1OC | -11.9% | -5.5% | 21.7% | -2.3% | -3.7%
O=C1CC(NNc2ccccc2)C(=O)N1c1ccccc1 (centres undefined) | 26.3% | 1.3% | -30.8% | -14.6% | -4.0%
Cc1ccc(C(=O)C2=C(O)C(=O)N(CCN3CCOCC3)C2c2ccccn2)o1 (centres undefined) | x | -8.8% | -18.5% | u | 44.7µM*
O=C(O)/C=C/C(=O)c1ccc2c(c1)CCc1ccccc1-2 | u | -6.3% | -33.9% | x | 0.562µM*
COc1ccc(CN2CCN(Cc3ccc(C)cc3)C(CCO)C2)cc1OC (centres undefined) | 6.8% | 3.8% | 39.5% | -0.3% | -0.1%
COC(=O)CCSc1cc(NCCOC(C)=O)c([N+](=O)[O-])c2nonc12 | -2.1% | -7.4% | -4.1% | -15.8% | -7.8%
Cc1onc(-c2ccccc2Cl)c1C(=O)NNC(=O)c1nn(C)cc1Cl | -1.5% | 9.6% | -8.1% | -2.3% | x
Cc1sc2nc(C(C)C)nc(SCC(=O)NCc3ccco3)c2c1C | 14.0% | -5.2% | -1.8% | 11.4% | 44.7µM*
COc1ccc(N2CCN(C(=O)c3nn(C)c4c3CS(=O)(=O)c3ccccc3-4)CC2)cc1 | 10.7% | 5.1% | 41.9% | x | 4.1%
Cc1ccc(S(=O)(=O)NCC(=O)N(CC(=O)NCc2ccco2)Cc2cccs2)cc1 | -15.0% | -8.0% | -15.4% | 0.1% | -35.6%
CCOC(=O)c1sc(/S(C)=N\S(=O)(=O)c2cccc(Cl)c2)c2c1CCC=C2 (centres undefined) | -9.6% | -3.3% | 16.6% | u | 2.82µM*
CCOc1cc(C2C3=C(CCCC3=O)N(CC(=O)O)C3=C2C(=O)CCC3)ccc1OC | 6.1% | -10.4% | -6.4% | -7.7% | 89.1µM*
Cc1ccc(N2C(=O)CS(=O)C(c3ccccc3)C2=O)cc1C (centres undefined) | -0.6% | -1.2% | -25.6% | -3.4% | 1.12µM*
Cc1cccc(NC(=S)Nc2cccc(C(F)(F)F)c2)n1 | 17.1% | -8.2% | -34.6% | 4.9% | -6.6%
COc1ccc(CN2CCOCCOCCOCCOCCOCC2)cc1 | -3.5% | 7.5% | -1.5% | 0.6% | 32.3%
O=C(CCN1CCOCC1)c1ccc2c(c1)OCCO2 | 12.6µM* | u | -13.0% | -17.1% | 1.58µM*
CCN(c1ccccc1)S(=O)(=O)c1ccc(NC(=S)NC(=O)c2cccs2)cc1 | -6.8% | 1.0% | 14.1µM* | -1.2% | u
Fc1ccc(CN2CCN(c3ncnc4scc(-c5ccccc5)c34)CC2)cc1 | -13.0% | -7.7% | 67.1% | 9.5% | -9.0%
O=C(/C=C/c1ccco1)Nc1cccc(C(=O)Nc2ccccc2C(=O)O)c1 | 4.6% | 0.1% | -46.5% | -3.0% | 3.98µM*
Cc1ccccc1NC(=O)c1onc2c1CCCC2 | 5.01µM* | -8.4% | -8.3% | 0.7% | 0.3%
COC(=O)c1ccc(NC(=O)CN(C2CCCCC2)S(C)(=O)=O)cc1 | 0.5% | 3.4% | -8.9% | -0.4% | 5.3%
CCOC(=O)C1CCCN(CC(O)COc2cccc(C)c2)C1 (centres undefined) | -3.0% | -3.5% | -21.0% | -3.9% | 1.5%
CCOC(=O)c1c(N)sc2c(NC(C)=O)cccc12 | 8.2% | -9.5% | -10.6% | 3.5% | 0.6%
